Reference: PubChem BioAssay AID1347404 (Pan Lab, Icahn School of Medicine at Mount Sinai, 2020)
About 860 (0.61%) of roughly 140,000 compounds were called active. Only a selection was taken, and actives are over-represented in it overall. Values without a mark were called inactive. Rule as the data show it: active = inhibition above about 25%; inactive = the rest.

What follows are molecules tested against E3 ubiquitin-protein ligase RBX1 (Homo sapiens) + Cullin-1 (Homo sapiens) (UniProt P62877+Q13616) (assay: blocks human RBX1-Cullin-1 di-ubiquitin formation (AID 1347404)). Conditions: in vitro K48 di-Ub FRET, acceptor:donor ratio, 45 min; at 10 µM; hits give high values.
E3 ubiquitin-protein ligase RBX1 (Homo sapiens) + Cullin-1 (Homo sapiens), sequence (P62877 whole entry, looked up): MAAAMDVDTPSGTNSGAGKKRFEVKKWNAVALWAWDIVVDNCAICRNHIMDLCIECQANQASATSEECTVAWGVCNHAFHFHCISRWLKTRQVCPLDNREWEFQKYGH
E3 ubiquitin-protein ligase RBX1 (Homo sapiens) + Cullin-1 (Homo sapiens), sequence (Q13616 whole entry, looked up): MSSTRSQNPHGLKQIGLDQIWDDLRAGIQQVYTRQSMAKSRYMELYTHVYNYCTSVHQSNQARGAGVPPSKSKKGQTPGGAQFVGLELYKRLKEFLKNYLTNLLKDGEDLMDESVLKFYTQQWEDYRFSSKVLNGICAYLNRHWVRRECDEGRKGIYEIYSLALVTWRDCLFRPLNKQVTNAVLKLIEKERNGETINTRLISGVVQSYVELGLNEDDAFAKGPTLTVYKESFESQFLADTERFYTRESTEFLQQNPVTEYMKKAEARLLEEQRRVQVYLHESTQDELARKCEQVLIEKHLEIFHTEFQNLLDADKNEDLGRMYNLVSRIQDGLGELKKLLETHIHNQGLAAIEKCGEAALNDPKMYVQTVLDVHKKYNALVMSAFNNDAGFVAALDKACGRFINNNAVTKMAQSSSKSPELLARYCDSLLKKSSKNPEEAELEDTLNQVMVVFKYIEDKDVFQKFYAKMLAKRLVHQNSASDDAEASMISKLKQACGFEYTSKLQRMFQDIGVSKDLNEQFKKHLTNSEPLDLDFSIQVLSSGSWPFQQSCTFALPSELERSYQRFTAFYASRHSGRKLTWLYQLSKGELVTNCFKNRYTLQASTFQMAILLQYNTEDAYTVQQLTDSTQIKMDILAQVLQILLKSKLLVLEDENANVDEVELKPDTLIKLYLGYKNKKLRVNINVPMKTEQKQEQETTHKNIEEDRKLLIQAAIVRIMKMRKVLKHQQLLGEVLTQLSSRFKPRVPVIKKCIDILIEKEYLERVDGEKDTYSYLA

Row | Structure (SMILES) | inhibition
1 | O=C(O)c1ccccc1C(=O)Nc1ccc(-c2cn3ccsc3n2)cc1 | 10.3%
2 | O=C(O)c1cc(-c2ccc(CC3=NC(=S)N(c4ccc(Cl)cc4)C3=O)o2)ccc1Cl | 101% (active)
3 | O=C(O)CSCC(=O)Nc1nccs1 | -17.6%
4 | CCOC(=O)c1cc(N2C(=O)c3cccc4cccc(c34)C2=O)ccc1Cl | -1.46%
5 | Cn1c(=O)c2c(nc(SCC(=O)Nc3ccc(OC(F)(F)F)cc3)n2Cc2cccc(Cl)c2)n(C)c1=O | 10%
6 | CCn1c2ccccc2c2cc(NS(=O)(=O)c3ccc(Cl)nc3)ccc21 | -11.1%
7 | COc1ccccc1-c1nc(CN2CCCC2c2n[nH]c(=O)[nH]2)c(C)o1 (centres undefined) | -4.69%
8 | Cc1nc2c(sc3nc4ccccc4nc32)c(=O)[nH]1 | -2.71%
9 | COc1cccc(CC2(CO)CCN(C(=O)c3cnn(C(C)C)c3)CC2)c1 | 4.94%
10 | Cc1ccc(C(=O)Nc2ccc(-c3nnc(SCC(=O)Nc4ccc(F)cc4)n3C)cc2)cc1 | 2.28%
11 | O=C(c1ccco1)N(Cc1cccs1)c1ccc(O)cc1 | -0.924%
12 | N#Cc1cccc(-c2cccc(-c3ccn[nH]3)c2)c1 | 2.7%
13 | COc1ccc(C(=O)CC=Nc2ccc(Oc3ccccc3Cl)cc2)cc1OC | 11.3%
14 | CC(C(=O)O)N1C(=O)/C(=C/c2ccc(N(C)C)cc2)SC1=S (centres undefined) | 52.9% (active)
15 | Cc1cc(Oc2cc(-n3[nH]c(=O)c4ccccc4c3=O)nc(-c3ccccc3)n2)cc(C)c1Cl | 7.28%
16 | CCCNC(=O)C1CCN(Cc2ccccc2C)CC1 | 4.05%
17 | COc1ccccc1NC(=O)NC1CC(=O)N(CC(C)(C)C)C1 (centres undefined) | -2.73%
18 | COc1ccccc1C(=O)Nc1ccnn1C1CCN(Cc2nccn2C)CC1 | 9.37%
19 | CCCc1sc(-n2c(C)cc(/C=C3/C(=O)NC(=S)N(C)C3=O)c2C)c(C#N)c1C | 76.1% (active)
20 | CC(Oc1ccc(F)cc1)C(=O)NC(C)c1ccccc1 (centres undefined) | -5.33%

Row | Structure (SMILES) | inhibition
21 | O=C(c1nn2c(C(F)(F)F)c3c(nc2c1Cl)-c1ccccc1CC3)N1CCN(c2ccc(F)cc2)CC1 | -4.56%
22 | O=C(COc1ccccc1Cl)Nc1nncs1 | 2.7%
23 | O=C(Nc1ccc(S(=O)(=O)O)c2cc(S(=O)(=O)O)cc(O)c12)c1ccccc1 | 63.3% (active)
24 | Fc1cc(Br)cc2c1NC(c1ccccc1C(F)(F)F)C1CC=CC21 (centres undefined) | 1.76%
25 | C=CCNC(=O)C1CCN(S(=O)(=O)N(C)C)CC1 | 8.77%
26 | COc1ccc(F)c(-c2nc(CN(C)Cc3nonc3C)c(C)o2)c1 | 3.31%
27 | CCOc1cccc(CC(=O)N2CCc3c([nH]c4ccccc34)C2c2ccc(F)cc2)c1OCC (centres undefined) | 1.07%
28 | Cc1nc2ccccc2n1/N=C/c1ccccc1 | 3.45%
29 | CC(=O)N1N=C(c2ccc(Cl)cc2Cl)CC1c1ccccc1 (centres undefined) | -1.24%
30 | COC(=O)c1ccccc1NC(=O)CCCC(=O)OCC(=O)c1ccc(Br)cc1 | 1.86%
31 | O=C(NNc1cc(N2CCCC2)nc(N2CCCC2)n1)c1ccccc1 | 31.7% (active)
32 | CN1CCC2(CC1)CC(=O)NC2=O | -1.86%
33 | O=C(O)c1cc2c(s1)C=Cc1ccccc1C2 | 4.96%
34 | C=CCn1c(SCC(=O)c2ccccc2)nc2ccccc2c1=O | 2.49%
35 | C=C(C)COc1ccc(NC(C)=O)cc1 | -3.18%
36 | O=C(CSc1nc2scc(-c3ccccc3)c2c(=O)n1-c1ccccc1)c1ccccc1F | 8.07%
37 | CCc1ccccc1-c1nc2c(cnn2C)[nH]1 | 5.57%
38 | C=CCN1C(=O)N=C(Cc2ccc(-c3cccc(F)c3)o2)C1=O | 2%
39 | CN1CCC(N2CCCC2C(=O)Nc2ccc(-c3cccc(F)c3)cc2)CC1 (centres undefined) | -3.33%
40 | O=C1SC(=Nc2ccccc2)N=C1Cc1cccc(OC(=O)c2ccccc2)c1 | 2.05%

Row | Structure (SMILES) | inhibition
41 | Cc1cc(/C=C2\C(=O)NC(=S)N(c3ccc(Cl)cc3)C2=O)c(C)n1-c1ccccc1 | 1.69%
42 | Cc1ccc(N=C2S/C(=C\c3cc(Cl)ccc3O)C(=O)N2C)cc1C | -0.425%
43 | CCCC(=O)NC(=S)Nc1ccccc1Sc1ncnc2scc(-c3ccccc3)c12 | 3.87%
44 | CCCN1C(=O)/C(=C\c2cn(CC(=O)O)c3ccccc23)C(=O)N(c2ccccc2)C1=S | 48.9% (active)
45 | Cc1ccc(-c2c3nnc4ccccc4c3nc3sc4c(=O)[nH]c(C)nc4c23)cc1 | 6.93%
46 | Brc1ccc(C#Cc2cccs2)cc1 | -4.29%
47 | CCn1cc(/C=C2\SC(=O)N(CC(=O)Nc3cccc(C)c3)C2=O)c2ccccc21 | 0.178%
48 | Cc1ccc(OCc2ccc(C(=O)N/N=C/c3sccc3C)cc2)cc1C | -9.15%
49 | Clc1ccc(-c2csc(NN=C3c4ccccc4-c4ccccc43)n2)cc1 | -3.38%
50 | Cn1c(CC(=O)c2ccc(F)cc2)nccc1=O | 2.65%
51 | COc1cc(C2C3=C(CCCC3=O)OC3=C2C(=O)CCC3)ccc1OCC(=O)Nc1ccccc1 | -1.19%
52 | Cc1cc(C)cc(N2CC(C(=O)N3CCc4ccccc4C3)CC2=O)c1 (centres undefined) | 6.46%
53 | Nc1ccc([N+](=O)[O-])cc1OCc1ccccc1 | 6.18%
54 | CCC(NC1CCN(c2nc(C)c3cc(C)c(C)cc3n2)CC1)c1ccncc1 (centres undefined) | 57.6% (active)
55 | CN(C)CCOCCOC(c1ccccc1)c1ccccc1C(F)(F)F (centres undefined) | 0.845%
56 | C=CCC(=O)N1CCC(C2CCN(Cc3cccnc3)CC2)C1 (centres undefined) | 0.333%
57 | CC1=NC(=O)C(C#N)=C(C)C1CSCc1ccco1 (centres undefined) | 0.332%
58 | O=C(/C=C/c1ccccc1)Oc1cccc(C(=O)Nc2nc3ccccc3[nH]2)c1 | 14.2%
59 | Cc1cccc(C(=O)Nc2ccc(C)cc2C)c1 | -1.04%
